Rows were chosen to be rich in hits. Some 1.4% of all compounds tested hit in one or more screens of this group.
L929 necroptosis: inhibitors of zVAD-triggered necroptosis, primary screen, L929 cells | L929 zVAD necroptosis rescue, ATP luminescence, 24 h; with zVAD 60 µM | viability rescue, % at 10 µM | 0.38% of 220,000 active | AID 1377, 2008;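 active = activation, scaled between plate controls, above about 75%, limit read from the data; inactive = activation under that limit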
Wee1 stabilizer: Wee1 degradation inhibitors, primary screen, cell-based, HeLa, Wee1K328M-luciferase, luminescence. 1.2% of 220,000 active. AID 1321, 2008. reporter increase, % at 5 µM. HeLa Luc-Wee1K328M stability; 100% = proteasome inhibitor MG132 effect;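 active = activation above the mean of all tested compounds plus 3 SD, set per screening run, cut at about 8.8% in these data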;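 also: cells exposed to compound for 20 h before luminescence read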
HSV augment: enhancers of HSV replication in host cells, fold increase, host cell viability. HSV replication augmentation in cells. maximum fold increase. 0.005% of 220,000 active. AID 1956, 2009; in the data active = maximum fold increase above about 1.5; tested in PC3 cells
TNF necrop inh: inhibitors of TNF-alpha triggered necroptosis, primary screen, cell-based, Jurkat FADD-/-, single concentration. activation (protection from cell death), % at 10 µM. AID 463075, 2010. Jurkat FADD-/- TNF necroptosis rescue, ATP luminescence, 24 h; 0 = TNF only, 100 = no-TNF cells. 0.068% of 220,000 active;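 active = activation, meaning protection from cell death, of at least 50% relative to plate controls; inactive = activation below 50%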;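 also: necroptosis triggered by 40 ng/mL TNF-alpha added together with compound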
V-ATPase pHluor: regulators of yeast V-ATPase proton pumping, primary screen, pHLuorin cytosolic pH fluorescence; S. cerevisiae; response, % at 10 µM; 0.37% of 350,000 active; in the data active = response mostly above about 7.3%, no sharp cut-off; inactive = mostly below about 5.4%; also: actives read high
Wee1 stab conf: Wee1 degradation inhibitors, confirmation, cell-based, HeLa, Wee1K328M-luciferase, luminescence, triplicate | AID 1410, 2008 | activation, % at 5 µM | HeLa Luc-Wee1K328M degradation; vehicle 0%, proteasome-blocked wells 100% | shares compounds with Wee1 stabilizer | 4% of 1,100 active; in the data active = activation above about 8.9%
Large screens that a line does not name were inactive (follow-up assays come after a bar, where shown).

Cc1noc(C)c1S(=O)(=O)N(C)C[C@H]1OCc2cnnn2CCCC(=O)N([C@@H](C)CO)C[C@H]1C	none (no result: L929 necroptosis, Wee1 stabilizer, HSV augment, TNF necrop inh)
COc1cccc(NC(=O)Nc2ccc3c(c2)nnn3C)c1	Wee1 stabilizer 16 | Wee1 stab conf inactive
CCC(C)(C)NC(=O)C(c1ccncc1)N(C(=O)Cn1nnc2ccccc21)c1cc2c(cc1C(C)=O)OCO2 (stereo not drawn)	Wee1 stabilizer 14 | Wee1 stab conf inactive
Cc1c(Cl)cccc1NC(=O)CCCn1nc([N+](=O)[O-])cc1C	Wee1 stabilizer 15 | Wee1 stab conf inactive
O=C(NCC1CCCO1)c1nc(Cn2ccc([N+](=O)[O-])n2)no1 (stereo not drawn)	none (no result: L929 necroptosis, Wee1 stabilizer, HSV augment, TNF necrop inh)
COc1cccc(C(=O)NC2CCN(CC(=O)Nc3ccccc3Cl)CC2)c1	none (no result: L929 necroptosis, Wee1 stabilizer, HSV augment, TNF necrop inh)
O=C(NCCc1ccccc1)c1cc(=O)[nH]c2ccccc12	Wee1 stabilizer 11 | Wee1 stab conf inactive
Cc1cc(Cl)cc(C)c1OCC(=O)NC1CCCCCC1	none (no result: L929 necroptosis, Wee1 stabilizer, HSV augment, TNF necrop inh)
CCOC(=O)C1(Cc2cccc(OC)c2)CCN(CC2CC=CCC2)CC1 (stereo not drawn)	Wee1 stabilizer 12 | Wee1 stab conf inactive
Cc1ccc(C)c(C(=O)NC(C)CCc2ccccc2)c1 (stereo not drawn)	Wee1 stabilizer 16 (no result: HSV augment) | Wee1 stab conf inactive
Cc1ccc(C)c(-n2cc(CN3CCCN(C=O)CC3)c(-c3ccccc3)n2)c1	none
O=C(c1cc(=O)[nH]c2ccccc12)N1CCN(c2ccc([N+](=O)[O-])cc2)CC1	Wee1 stabilizer 59 | Wee1 stab conf inactive
O=[N+]([O-])/C=C\c1ccc(N2CCCC2)c(F)c1	Wee1 stabilizer 16 (no result: HSV augment) | Wee1 stab conf inactive
COc1ccc(CN(C)C(=O)CCC(=O)N2CCN(S(=O)(=O)c3ccc(Cl)cc3)CC2)c(OC)c1	none (no result: L929 necroptosis, Wee1 stabilizer, HSV augment, TNF necrop inh)
CCN(CC)CCNC(=O)COc1ccc(Cl)cc1Cl	Wee1 stabilizer 11 (no result: HSV augment) | Wee1 stab conf inactive
COc1ccc(-c2nc(-c3ccc4c(c3)OCO4)[nH]c2-c2ccc(OC)cc2)cc1	Wee1 stabilizer 13 | Wee1 stab conf inactive
CCN1C(=O)CC(N2CCOCC2)C1=O (stereo not drawn)	none
Cc1ccccc1-c1noc(-c2ccc(O)cc2)n1	Wee1 stabilizer 11 | Wee1 stab conf inactive
Cc1ccc(Nc2c(-c3ccco3)nc3nc(C)cc(C)n23)cc1	Wee1 stabilizer 31 | Wee1 stab conf inactive
CCC(C)c1ccc(NC(=S)NCc2ccccc2OC)cc1 (stereo not drawn)	Wee1 stabilizer 17 | Wee1 stab conf inactive
CCOC(=O)CSc1ccc(C(=O)Nc2ccc(Cl)cc2)cn1	none
OCCOCCN1CCN(C(=S)Nc2ccccc2)CC1	none
C=CCn1c(SCc2cc(=O)n3cc(C)ccc3n2)nnc1-c1ccc(F)cc1	Wee1 stabilizer 15 | Wee1 stab conf inactive
CC(C)(C)n1ncc2c(=O)n(CC(=O)N3CCCC3)cnc21	none
CCC(CC)C(=O)Nc1cccc(C(=O)NC(C)(C)C)c1	none
Cc1ccc(S(=O)(=O)NCCC(=O)N2CCN(S(=O)(=O)c3ccccc3)CC2)cc1C	none (no result: L929 necroptosis, Wee1 stabilizer, HSV augment, TNF necrop inh)
Cc1csc(SCC(=O)Nc2cc(S(=O)(=O)N3CCCC3)ccc2Cl)n1	Wee1 stabilizer 13 | Wee1 stab conf inactive
Cc1nn(CC(=O)Nc2cc(S(=O)(=O)N3CCOCC3)ccc2Cl)c(C)c1[N+](=O)[O-]	none (no result: L929 necroptosis, Wee1 stabilizer, HSV augment, TNF necrop inh)
CCCCCCN1C=CC(=C/C=C(\C#N)C(=O)OCC)C=C1	HSV augment inconclusive
Cc1occc1C(=O)NC(C)CCc1ccccc1 (stereo not drawn)	none
COc1cc(NCCCC(C)N)c2ncccc2c1 (stereo not drawn)	Wee1 stabilizer 29 | Wee1 stab conf inactive
COCCSc1nnc(NC(=O)c2ccc(NC(C)=O)cc2)s1	Wee1 stabilizer 14 | Wee1 stab conf inactive
COc1cccc(C2=NOC(C(=O)N3CCOCC3)C2)c1 (stereo not drawn)	none
O=c1c2c(ncn2C2CCCC2)n(Cc2ccccc2)c(=O)n1CCOc1ccccc1	Wee1 stabilizer 14 | Wee1 stab conf inactive
Cc1ccc(OCC(=O)N/N=C2/SCC(=O)N2Cc2ccco2)cc1	Wee1 stabilizer 12 | Wee1 stab conf inactive

Source: PubChem (several laboratories)
